In PubChem BioAssay AID1159580 (chemical genetic matrix, 2015):
“And” between values parts separate entries of the source, which are not always exact repeats. Identical values can stand only once. Screen size: about 5,500 compounds; about 2,000 (36%) were called active. About 18% were inconclusive and are not listed. Cut-off read from the data, not from the text of the source: active = normalized growth mostly below about 0.91 (no sharp cut-off); inconclusive = no clear call, values can overlap the other calls; inactive = mostly above about 0.92. Some of the results follow.

Test: chemical genetic growth profiling, strain panel (AID 1159580);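 note: tested at 20 µM; growth read once vehicle control cultures reached saturation at 30 °C; 1 = growth at the plate median or of vehicle wells; lower values mean less growth of the strain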
Details: S. cerevisiae deletion strains, growth OD

Measured: normalized growth

CC(=O)O[C@@H]1C2CC[C@@H]3C1(C[C@@H](O)[C@@]1(O)[C@@H](C[C@H](O)C1(C)C)[C@]3(C)O)C[C@@]2(C)O (stereo partly drawn)
inactive: locus YAL021C, strain ccr4, hits give low values 0.996 | locus YAL026C, strain drs2, hits give low values 0.984 | locus YAL030W, strain snc1, hits give low values 0.992 | locus YBL061C, strain skt5, hits give low values 1 | locus YBR009C, strain hhf1, hits give low values 0.99 | locus YBR021W, strain FUR4, hits give low values 1.02 | locus YBR023C, strain chs3, hits give low values 0.997 | locus YBR171W, strain sec66, hits give low values 0.979 | locus YBR229C, strain ROT2, hits give low values 0.958 | locus YBR231C, strain swc5, hits give low values 0.997 | locus YBR279W, strain paf1, hits give low values 1 | locus YCL011C, strain gbp2, hits give low values 0.985 | locus YCL016C, strain dcc1, hits give low values 0.987 | locus YCL029C, strain bik1, hits give low values 0.974 | locus YCL061C, strain MRC1, hits give low values 0.995 | locus YCL069W, strain vba3, hits give low values 0.989 | locus YCR088W, strain abp1, hits give low values 0.988 | locus YDL005C, strain med2, hits give low values 0.976 | locus YDL035C, strain GPR1, hits give low values 0.998 | locus YDL040C, strain nat1, hits give low values 0.986 | locus YDL074C, strain BRE1, hits give low values 1.07 | locus YDL101C, strain DUN1, hits give low values 0.988 | locus YDL134C, strain PPH21, hits give low values 1.05 | locus YDL185W, strain tfp1, hits give low values 0.992 | locus YDL192W, strain arf1, hits give low values 0.992 | locus YDR001C, strain nth1, hits give low values 0.996 | locus YDR069C, strain doa4, hits give low values 0.999 | locus YDR101C, strain arx1, hits give low values 0.976 | locus YDR137W, strain rgp1, hits give low values 0.922 | locus YDR159W, strain sac3, hits give low values 0.995 | locus YDR162C, strain NBP2, hits give low values 1.01 | locus YDR195W, strain ref2 0.962 | locus YDR297W, strain sur2, hits give low values 0.989 | locus YDR318W, strain mcm21, hits give low values 0.991 | locus YDR334W, strain swr1, hits give low values 0.957 | locus YDR335W, strain msn5, hits give low values 0.999 | locus YDR388W, hits give low values 0.996 | locus YDR392W, strain spt3, hits give low values 0.993 | locus YDR502C, strain sam2, hits give low values 1 | locus YEL003W, strain gim4, hits give low values 0.988 | locus YEL037C, strain rad23, hits give low values 0.997 | locus YEL061C, strain CIN8 (second series), hits give low values 0.99 | locus YER015W, strain faa2, hits give low values 0.997 | locus YER016W, strain bim1, hits give low values 0.985 | locus YER110C, hits give low values 0.96 | locus YER111C, strain swi4, hits give low values 0.998 | locus YER155C, strain BEM2 (second series), hits give low values 0.977 | locus YER155C, strain BEM2, hits give low values 0.997 | locus YER167W, strain BCK2, hits give low values 0.998 | locus YFR010W, strain ubp6, hits give low values 0.977 | locus YGL078C, strain dbp3, hits give low values 1 | locus YGL086W, strain mad1, hits give low values 1 | locus YGL167C, strain pmr1, hits give low values 0.998 | locus YGL173C, strain kem1, hits give low values 0.987 | locus YGL227W, strain vid30, hits give low values 0.998 | locus YGL240W, strain doc1, hits give low values 0.991 | locus YGL248W, strain PDE1, hits give low values 1.02 | locus YGL253W, strain hxk2, hits give low values 0.996 | locus YGR078C, strain PAC10, hits give low values 1.01 | locus YGR135W, strain pre9, hits give low values 1.05 | locus YGR252W, strain gcn5, hits give low values 1.08 | locus YHR013C, strain ard1, hits give low values 0.984 | locus YHR027C, strain rpn1, hits give low values 0.989 | locus YHR030C, strain SLT2, hits give low values 1 and 0.972 | locus YHR079C, strain IRE1 (second series), hits give low values 0.983 | locus YHR079C, strain IRE1, hits give low values 0.959 | locus YHR094C, strain hxt1, hits give low values 0.991 | locus YHR129C, strain ARP1, hits give low values 1.01 | locus YHR142W, strain chs7, hits give low values 0.997 | locus YHR200W, strain rpn10, hits give low values 0.995 | locus YIL066C, strain RNR3, hits give low values 1 | locus YIL073C, strain SPO22, hits give low values 1.08 | locus YIL125W, strain kgd1, hits give low values 0.971 | locus YIR030C, strain dcg1, hits give low values 0.993 | locus YJL092W, strain hpr5, hits give low values 0.985 | locus YJL095W, strain BCK1 (second series), hits give low values 0.996 | locus YJL095W, strain BCK1, hits give low values 1.06 and 0.981 | locus YJL115W, strain asf1, hits give low values 0.969 | locus YJL129C, strain trk1, hits give low values 0.992 | locus YJL134W, strain LCB3, hits give low values 0.99 | locus YJL154C, strain vps35, hits give low values 0.983 | locus YJL164C, strain tpk1, hits give low values 0.995 | locus YJL166W, strain qcr8, hits give low values 0.999 | locus YJL168C, strain set2, hits give low values 0.995 | locus YJL187C, strain SWE1 (second series), hits give low values 0.995 | locus YJL187C, strain SWE1, hits give low values 0.994 | locus YJR066W, strain TOR1, hits give low values 0.961 | locus YKL009W, strain mrt4, hits give low values 0.992 | locus YKL068W, hits give low values 0.988 | locus YKL085W, strain MDH1 (second series), hits give low values 0.999 | locus YKL085W, strain MDH1, hits give low values 0.999 | locus YKL160W, strain elf1, hits give low values 0.998 | locus YKL190W, strain CNB1, hits give low values 1.01 | locus YKR001C, strain vps1, hits give low values 0.997 | locus YKR026C, strain gcn3, hits give low values 0.987 | locus YKR091W, strain srl3, hits give low values 1 | locus YLL001W, strain dnm1, hits give low values 0.991 | locus YLL026W, hits give low values 0.993 | locus YLL041C, strain sdh2, hits give low values 0.989 | locus YLR027C, strain aat2, hits give low values 0.985 | locus YLR039C, strain RIC1, hits give low values 1.19 | locus YLR058C, strain SHM2, hits give low values 0.993 | locus YLR102C, strain apc9, hits give low values 0.999 | locus YLR113W, strain HOG1, hits give low values 0.987 | locus YLR221C, strain rsa3, hits give low values 0.992 | locus YLR258W, strain gsy2, hits give low values 0.983 | locus YLR262C, strain YPT6 (second series), hits give low values 1 | locus YLR268W, strain sec22, hits give low values 0.987 | locus YLR320W, strain mms22, hits give low values 1.01 | locus YLR342W, strain FKS1 (second series), hits give low values 0.986 | locus YLR342W, strain FKS1, hits give low values 1 | locus YLR357W, strain rsc2, hits give low values 0.995 | locus YLR370C, strain arc18, hits give low values 1 | locus YLR371W, strain rom2, hits give low values 1 | locus YLR384C, strain iki3, hits give low values 0.99 | locus YLR418C, strain cdc73, hits give low values 1.01 | locus YML016C, strain PPZ1, hits give low values 0.99 | locus YML032C, strain rad52, hits give low values 0.99 | locus YML120C, strain ndi1, hits give low values 0.994 | locus YML124C, strain tub3, hits give low values 1 | locus YMR058W, strain fet3, hits give low values 0.984 | locus YMR078C, strain ctf18, hits give low values 0.99 | locus YMR125W, strain sto1, hits give low values 0.981 | locus YMR129W, hits give low values 0.993 | locus YMR205C, strain PFK2, hits give low values 1.01 | locus YMR223W, strain ubp8, hits give low values 1.01 | locus YMR231W, strain pep5, hits give low values 0.993 | locus YMR263W, strain SAP30, hits give low values 0.991 | locus YMR307W, strain GAS1, hits give low values 1.16 | locus YNL067W, strain RPL9B, hits give low values 1.01 | locus YNL071W, strain lat1, hits give low values 0.981 | locus YNL153C, strain GIM3, hits give low values 0.994 | locus YNL183C, strain NPR1, hits give low values 0.952 | locus YNL209W, strain ssb2, hits give low values 0.987 | locus YNL233W, strain BNI4, hits give low values 1.05 | locus YNL248C, strain rpa49, hits give low values 0.98 | locus YNL250W, strain rad50, hits give low values 0.974 | locus YNL271C, strain bni1, hits give low values 1 | locus YNL298W, strain CLA4, hits give low values 0.992 | locus YNL307C, strain MCK1, hits give low values 0.99 | locus YNL322C, strain KRE1 (second series), hits give low values 0.99 | locus YNL322C, strain KRE1, hits give low values 0.992 | locus YNR049C, strain mso1, hits give low values 0.996 | locus YNR052C, strain pop2, hits give low values 1.01 | locus YOL006C, strain TOP1, hits give low values 1.16 | locus YOL012C, strain htz1 1.28 | locus YOL147C, strain pex11, hits give low values 1 | locus YOR001W, strain rrp6, hits give low values 0.987 | locus YOR061W, strain CKA2, hits give low values 0.985 | locus YOR069W, strain VPS5, hits give low values 1.01 | locus YOR070C, strain gyp1, hits give low values 0.985 | locus YOR080W, strain dia2, hits give low values 0.997 | locus YOR083W, strain WHI5, hits give low values 1 | locus YOR106W, strain vam3, hits give low values 0.985 | locus YOR136W, strain idh2, hits give low values 0.995 | locus YOR144C, strain elg1, hits give low values 0.994 | locus YOR184W, strain ser1, hits give low values 0.992 | locus YOR231W, strain MKK1, hits give low values 0.963 | locus YOR265W, strain rbl2, hits give low values 0.994 | locus YOR270C, strain vph1, hits give low values 0.984 | locus YOR290C, strain snf2, hits give low values 1 | locus YOR316C, strain cot1, hits give low values 0.987 | locus YPL051W, strain arl3, hits give low values 1.01 | locus YPL078C, strain atp4, hits give low values 0.996 | locus YPL106C, strain sse1, hits give low values 0.98 | locus YPL240C, strain hsp82, hits give low values 0.98 | locus YPL241C, strain CIN2, hits give low values 1.01 | locus YPL256C, strain CLN2, hits give low values 0.995 | locus YPR119W, strain clb2, hits give low values 0.992 | locus YPR141C, strain kar3, hits give low values 0.979 | locus YPR163C, strain tif3, hits give low values 1.01 | locus YPR167C, strain met16, hits give low values 1 | strain wtn01, hits give low values 0.985
